# Experimental data reported in PubChem BioAssay AID1362 (SRMLSC, 2008).
# The campaign covered roughly 190,000 compounds. About 4,000 (2.1%) were called active. This is one part of a sample in which actives are shown more often than they occur. Cut-off read from the data, not from the text of the source: active = inhibition above about 58%; inactive = the rest, inconclusive results apart; tested in S. cerevisiae.
# Assay: growth inhibition of WT strain, primary screen, mitochondrial fusion inhibitor project, WT and mutant strains, chemical genetic (AID 1362)
# Conditions: mitochondrial fusion phenotypic screen, at 10 µM
# [1] = WT strain, growth inhibition, stronger effect = higher value
SMILES,inhibition [1],inhibition (mutant strain inhibition)
O=C1COc2ccc(NC(=O)N3CCN(c4ccc(F)cc4)CC3)cc2N1,74.7% (active),0.98%
CCOC(=O)c1ccc(NC(=S)Nc2cc(C)cc(C)n2)cc1,12.9% (inactive),22.8%
CCC(C)CN1CCC(CO)(Cc2ccccc2Cl)CC1 (stereo unspecified),11.3% (inactive),4.97%
CCOc1ccc(NC(=O)CCC(=O)n2nc(C)cc2C)cc1,-6.72% (inactive),-6.56%
CCOc1ccc(-c2n[nH]c(C)c2-c2ccccn2)c(O)c1,-20.5% (inactive),3.26%
CCC(C)(C)NC(=O)/C=C/c1cc(OC)c(OC)c(S(=O)(=O)N2CCc3ccccc32)c1,7.15% (inactive),8.01%
CS(=O)(=O)N(CC(=O)NC1CCCC1)Cc1ccc(F)cc1,1.23% (inactive),-0.09%
Cc1nc(C)c(C(=O)N(c2ccc(C)c(C)c2)C(C(=O)NCc2ccco2)c2ccccc2)s1 (stereo unspecified),16.8% (inactive),9.51%
COc1cccc(NC(=O)COC(=O)CCOc2ccccc2OC)c1,-0.47% (inactive),-4.38%
Oc1ccc(N2CCN(C(=S)NCc3ccccc3)CC2)cc1,-2.43% (inactive),0.26%
COc1ccc(-c2cc(-c3ccc(N)cc3)nc(N)c2C#N)cc1OC,42.1% (inactive),-0.07%
Cc1cccc(NC(=S)NCCc2ccc(F)cc2)c1C,74.7% (active),64.6%
Cc1nn(-c2ccccc2)c(Cl)c1C(=O)Nc1ccccc1,24.7% (inactive),-5.62%
CCN1CCN(CCNC(=O)c2ccc(/C=C3/Sc4ccccc4N(Cc4cccc(C)c4)C3=O)cc2)CC1,83.7% (active),59.2%
Cc1ccc(COc2ccc(/C=N/NC(=O)CN3CCCCC3)cc2)cc1,0.04% (inactive),-4.75%
CCNC(=S)NNC(=O)C1CCN(Cc2ccccc2)CC1,2.38% (inactive),-10.7%
CN(C)CCSc1nc(N)c2c3c(sc2n1)COC(C)(C)C3,-20.9% (inactive),-1.39%
COc1cc(NC(=O)c2cccnc2SC)cc(OC)c1,-8.4% (inactive),-8.46%
Clc1cccc(-c2nc(NCC3CCCO3)c3ccccc3n2)c1 (stereo unspecified),74.2% (active),68.9%
CC(C)Oc1ccc(CCc2n[nH]c(=S)n2Cc2ccccc2)cc1,13.3% (inactive),0.86%
O=C(OCC(=O)N1CCOCC1)c1ccc(N2CCOCC2)c([N+](=O)[O-])c1,-7.83% (inactive),-1.16%
COc1ccc(NC(=O)C(Br)C(C)C)cc1 (stereo unspecified),-7.51% (inactive),2.44%
Cc1ccc(NC(=O)CN(C)Cc2ccc(F)cc2)c([N+](=O)[O-])c1,22% (inactive),0.15%
